The supplement of paper PMC11732987, “Enantioselective OTUD7B fragment discovery through chemoproteomics screening and high-throughput optimisation” (Communications Chemistry, 2025)

Columns and labels:
Test in all cases: log2 ratio of Biotin-Ahx-Ub-VS probe labelling (fragment/DMSO); higher = less target engagement (more negative = stronger competition), active = hit call of the paper (q ≤ 0.05, log2 ratio ≤ -1)
Conditions in all cases: compound concentration: 200 uM; treatment time: 3 h
USP42 = molecular target: T1, USP42 (UniProt Q9H9J4)
T1 sequence (whole entry): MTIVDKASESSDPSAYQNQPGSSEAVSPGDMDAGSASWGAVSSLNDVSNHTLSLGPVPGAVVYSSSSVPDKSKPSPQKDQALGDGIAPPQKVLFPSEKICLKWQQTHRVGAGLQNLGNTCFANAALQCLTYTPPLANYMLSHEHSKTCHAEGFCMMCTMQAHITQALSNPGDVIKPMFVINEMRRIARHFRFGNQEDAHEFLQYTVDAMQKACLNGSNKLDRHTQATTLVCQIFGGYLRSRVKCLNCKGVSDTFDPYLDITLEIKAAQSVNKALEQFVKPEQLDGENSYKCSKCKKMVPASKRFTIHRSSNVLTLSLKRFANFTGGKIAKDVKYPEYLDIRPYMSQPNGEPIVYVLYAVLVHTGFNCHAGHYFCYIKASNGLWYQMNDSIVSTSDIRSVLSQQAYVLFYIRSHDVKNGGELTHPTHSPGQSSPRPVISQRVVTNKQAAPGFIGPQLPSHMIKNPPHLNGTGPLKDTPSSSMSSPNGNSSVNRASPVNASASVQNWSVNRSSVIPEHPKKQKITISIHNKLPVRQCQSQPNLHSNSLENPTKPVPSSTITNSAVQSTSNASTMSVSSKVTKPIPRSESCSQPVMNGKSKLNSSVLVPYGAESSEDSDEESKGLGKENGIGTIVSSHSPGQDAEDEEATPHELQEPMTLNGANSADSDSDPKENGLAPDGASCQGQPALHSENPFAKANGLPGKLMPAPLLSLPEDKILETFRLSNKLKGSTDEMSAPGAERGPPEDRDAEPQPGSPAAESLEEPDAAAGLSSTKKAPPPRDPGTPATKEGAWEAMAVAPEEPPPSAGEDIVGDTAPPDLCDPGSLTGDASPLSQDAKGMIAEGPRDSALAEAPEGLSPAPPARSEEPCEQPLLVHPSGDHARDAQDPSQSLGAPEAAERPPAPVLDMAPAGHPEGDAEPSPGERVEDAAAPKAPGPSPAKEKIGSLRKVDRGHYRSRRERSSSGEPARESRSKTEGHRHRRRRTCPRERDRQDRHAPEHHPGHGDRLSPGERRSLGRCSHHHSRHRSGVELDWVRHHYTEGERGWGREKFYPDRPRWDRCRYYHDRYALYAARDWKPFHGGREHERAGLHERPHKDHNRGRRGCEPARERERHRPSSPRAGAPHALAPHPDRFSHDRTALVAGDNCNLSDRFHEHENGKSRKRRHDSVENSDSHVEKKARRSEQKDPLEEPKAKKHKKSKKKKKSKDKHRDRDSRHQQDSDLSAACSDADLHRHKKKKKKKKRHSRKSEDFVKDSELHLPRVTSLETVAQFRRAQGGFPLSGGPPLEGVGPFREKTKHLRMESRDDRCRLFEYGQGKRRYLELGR
Method in brief: (§1)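 The table lists average log2 ratios of fragment over vehicle, from an unpaired t-test on global-median-normalised Spectronaut label-free quantities. Proteins with ≥2 unique peptides were used. Samples were HEK293T lysate (495 µg) treated in triplicate with fragment at 200 µM or vehicle for 3 h, then with Biotin-Ahx-Ub-VS (0.5 µM final) for 1 h, with labelled DUBs NeutrAvidin-enriched and run by diaPASEF LC-MS/MS.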

USP46 = USP46 (UniProt P62068)
Method in brief: as §1

USP47 = molecular target: T2, USP47 (UniProt Q96K76)
T2 sequence (whole entry): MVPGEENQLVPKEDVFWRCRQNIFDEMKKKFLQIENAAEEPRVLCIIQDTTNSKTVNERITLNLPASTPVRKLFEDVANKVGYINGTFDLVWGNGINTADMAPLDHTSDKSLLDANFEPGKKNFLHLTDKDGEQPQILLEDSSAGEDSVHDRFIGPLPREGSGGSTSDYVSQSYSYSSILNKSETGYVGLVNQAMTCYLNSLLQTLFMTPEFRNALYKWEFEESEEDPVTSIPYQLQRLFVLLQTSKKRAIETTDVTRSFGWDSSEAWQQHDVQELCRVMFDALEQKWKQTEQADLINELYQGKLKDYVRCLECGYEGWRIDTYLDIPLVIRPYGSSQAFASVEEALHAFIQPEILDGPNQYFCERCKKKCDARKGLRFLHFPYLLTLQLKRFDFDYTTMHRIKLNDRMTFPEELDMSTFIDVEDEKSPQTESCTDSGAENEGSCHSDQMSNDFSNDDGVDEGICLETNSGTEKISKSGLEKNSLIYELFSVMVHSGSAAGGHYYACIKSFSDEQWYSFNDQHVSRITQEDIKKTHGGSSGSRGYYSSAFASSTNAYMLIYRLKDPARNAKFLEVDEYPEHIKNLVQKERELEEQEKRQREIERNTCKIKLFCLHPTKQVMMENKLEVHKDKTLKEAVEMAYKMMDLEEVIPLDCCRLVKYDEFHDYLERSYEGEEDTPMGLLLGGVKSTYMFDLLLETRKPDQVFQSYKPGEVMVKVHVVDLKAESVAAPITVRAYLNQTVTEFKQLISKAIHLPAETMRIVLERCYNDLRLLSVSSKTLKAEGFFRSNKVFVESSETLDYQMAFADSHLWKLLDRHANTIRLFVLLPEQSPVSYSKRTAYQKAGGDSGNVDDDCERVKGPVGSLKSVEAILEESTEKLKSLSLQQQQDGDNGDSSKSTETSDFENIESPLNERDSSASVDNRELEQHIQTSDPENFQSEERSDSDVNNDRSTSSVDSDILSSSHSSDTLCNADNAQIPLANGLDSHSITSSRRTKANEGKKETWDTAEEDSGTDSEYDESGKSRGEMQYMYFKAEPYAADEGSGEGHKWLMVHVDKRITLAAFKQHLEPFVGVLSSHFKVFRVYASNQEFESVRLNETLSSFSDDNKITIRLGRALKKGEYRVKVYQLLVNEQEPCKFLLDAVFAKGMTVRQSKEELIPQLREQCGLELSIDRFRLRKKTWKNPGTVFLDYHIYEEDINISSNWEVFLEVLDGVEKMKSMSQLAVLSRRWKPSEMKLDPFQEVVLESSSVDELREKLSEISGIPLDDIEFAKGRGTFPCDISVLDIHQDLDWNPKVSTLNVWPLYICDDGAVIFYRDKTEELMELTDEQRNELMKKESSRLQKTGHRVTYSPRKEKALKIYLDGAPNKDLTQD
Method in brief: as §1

USP48 = molecular target: T3, USP48 (UniProt Q86UV5)
T3 sequence (whole entry): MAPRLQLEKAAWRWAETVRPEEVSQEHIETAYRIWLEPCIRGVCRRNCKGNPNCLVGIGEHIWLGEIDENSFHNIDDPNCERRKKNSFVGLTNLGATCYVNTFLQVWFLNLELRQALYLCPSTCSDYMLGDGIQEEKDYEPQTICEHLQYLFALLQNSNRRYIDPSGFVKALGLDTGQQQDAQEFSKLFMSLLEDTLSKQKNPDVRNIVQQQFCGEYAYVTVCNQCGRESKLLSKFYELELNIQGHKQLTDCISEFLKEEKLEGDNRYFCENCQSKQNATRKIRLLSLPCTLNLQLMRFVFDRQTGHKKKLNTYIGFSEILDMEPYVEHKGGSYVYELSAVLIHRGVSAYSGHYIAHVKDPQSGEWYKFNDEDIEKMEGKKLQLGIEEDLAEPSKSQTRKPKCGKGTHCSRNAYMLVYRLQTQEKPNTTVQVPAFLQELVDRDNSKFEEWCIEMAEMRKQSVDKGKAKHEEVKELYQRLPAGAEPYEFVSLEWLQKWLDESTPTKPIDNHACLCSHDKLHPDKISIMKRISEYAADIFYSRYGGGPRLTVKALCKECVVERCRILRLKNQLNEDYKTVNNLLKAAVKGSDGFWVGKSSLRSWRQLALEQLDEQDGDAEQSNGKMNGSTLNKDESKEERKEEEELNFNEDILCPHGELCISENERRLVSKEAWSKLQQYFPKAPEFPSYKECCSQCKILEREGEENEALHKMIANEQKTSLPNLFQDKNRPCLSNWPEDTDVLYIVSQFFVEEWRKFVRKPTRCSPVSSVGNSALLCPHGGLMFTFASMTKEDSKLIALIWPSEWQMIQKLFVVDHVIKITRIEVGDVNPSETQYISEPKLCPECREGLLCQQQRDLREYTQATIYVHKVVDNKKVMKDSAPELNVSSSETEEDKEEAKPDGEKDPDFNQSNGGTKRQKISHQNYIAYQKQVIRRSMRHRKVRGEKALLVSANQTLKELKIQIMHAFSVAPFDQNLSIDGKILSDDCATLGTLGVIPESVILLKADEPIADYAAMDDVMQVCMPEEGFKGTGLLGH
Method in brief: as §1

USP5 = molecular target: T4, USP5 (UniProt P45974)
T4 sequence (whole entry): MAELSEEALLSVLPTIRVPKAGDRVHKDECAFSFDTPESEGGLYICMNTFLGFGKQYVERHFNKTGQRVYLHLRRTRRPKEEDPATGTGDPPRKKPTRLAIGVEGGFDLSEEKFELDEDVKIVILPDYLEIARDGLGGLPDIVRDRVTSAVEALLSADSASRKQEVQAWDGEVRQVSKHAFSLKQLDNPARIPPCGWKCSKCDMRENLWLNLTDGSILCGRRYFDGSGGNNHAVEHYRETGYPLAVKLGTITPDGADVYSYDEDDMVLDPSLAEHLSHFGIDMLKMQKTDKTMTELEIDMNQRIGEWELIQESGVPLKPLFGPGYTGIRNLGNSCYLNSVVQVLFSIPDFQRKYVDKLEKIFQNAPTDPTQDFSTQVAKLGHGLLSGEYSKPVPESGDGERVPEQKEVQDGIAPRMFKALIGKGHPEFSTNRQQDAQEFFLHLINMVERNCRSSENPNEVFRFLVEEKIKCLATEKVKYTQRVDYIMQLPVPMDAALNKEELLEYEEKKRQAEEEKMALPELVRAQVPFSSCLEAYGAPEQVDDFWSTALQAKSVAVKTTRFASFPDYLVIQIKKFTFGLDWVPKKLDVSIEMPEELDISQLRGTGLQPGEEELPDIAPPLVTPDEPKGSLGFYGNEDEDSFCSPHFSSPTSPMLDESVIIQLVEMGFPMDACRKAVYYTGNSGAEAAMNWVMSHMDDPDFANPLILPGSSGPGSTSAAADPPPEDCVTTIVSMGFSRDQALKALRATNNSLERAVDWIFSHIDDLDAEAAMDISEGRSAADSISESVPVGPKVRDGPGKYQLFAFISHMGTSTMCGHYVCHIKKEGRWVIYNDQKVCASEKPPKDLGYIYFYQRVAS
Method in brief: as §1

USP54 = USP54 (UniProt Q70EL1)
Method in brief: as §1

USP7 = USP7 (UniProt Q93009)
Method in brief: as §1

USP8 = molecular target: T5, USP8 (UniProt P40818)
T5 sequence (whole entry): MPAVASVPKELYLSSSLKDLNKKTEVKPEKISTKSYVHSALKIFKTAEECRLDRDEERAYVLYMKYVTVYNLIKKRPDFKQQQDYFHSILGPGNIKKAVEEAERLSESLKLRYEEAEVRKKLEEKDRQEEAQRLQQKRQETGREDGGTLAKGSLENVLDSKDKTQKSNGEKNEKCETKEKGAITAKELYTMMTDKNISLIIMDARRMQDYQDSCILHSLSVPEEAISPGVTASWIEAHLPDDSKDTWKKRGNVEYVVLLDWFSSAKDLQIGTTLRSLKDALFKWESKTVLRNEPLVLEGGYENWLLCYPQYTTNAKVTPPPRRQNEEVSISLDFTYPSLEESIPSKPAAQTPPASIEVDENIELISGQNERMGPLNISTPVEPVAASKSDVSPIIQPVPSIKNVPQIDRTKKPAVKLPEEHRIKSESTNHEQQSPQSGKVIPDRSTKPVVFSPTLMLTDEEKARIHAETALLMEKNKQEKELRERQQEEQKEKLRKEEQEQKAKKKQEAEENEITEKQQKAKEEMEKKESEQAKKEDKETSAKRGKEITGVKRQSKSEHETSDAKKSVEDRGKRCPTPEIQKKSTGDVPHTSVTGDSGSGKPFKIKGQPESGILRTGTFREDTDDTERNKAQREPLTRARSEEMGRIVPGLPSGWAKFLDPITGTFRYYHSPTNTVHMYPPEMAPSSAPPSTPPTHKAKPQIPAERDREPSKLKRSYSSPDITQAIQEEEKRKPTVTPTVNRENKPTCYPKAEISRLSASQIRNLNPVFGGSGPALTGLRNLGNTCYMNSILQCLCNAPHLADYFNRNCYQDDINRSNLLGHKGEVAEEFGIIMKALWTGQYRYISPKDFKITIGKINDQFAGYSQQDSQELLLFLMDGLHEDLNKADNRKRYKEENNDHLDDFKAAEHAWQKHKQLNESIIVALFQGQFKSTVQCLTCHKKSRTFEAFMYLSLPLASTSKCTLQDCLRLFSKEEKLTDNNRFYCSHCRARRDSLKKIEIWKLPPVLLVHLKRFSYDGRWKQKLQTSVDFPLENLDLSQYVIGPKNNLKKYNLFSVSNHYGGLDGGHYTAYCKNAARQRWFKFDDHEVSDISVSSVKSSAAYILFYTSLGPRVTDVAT
Method in brief: as §1

USP9X = USP9X (UniProt Q93008)
Method in brief: as §1

UniProt O00487 = molecular target: UniProt O00487
Method in brief: as §1

Measured: log2 ratio of Biotin-Ahx-Ub-VS probe labelling

Chain of UniProt O00487 (O00487 whole entry): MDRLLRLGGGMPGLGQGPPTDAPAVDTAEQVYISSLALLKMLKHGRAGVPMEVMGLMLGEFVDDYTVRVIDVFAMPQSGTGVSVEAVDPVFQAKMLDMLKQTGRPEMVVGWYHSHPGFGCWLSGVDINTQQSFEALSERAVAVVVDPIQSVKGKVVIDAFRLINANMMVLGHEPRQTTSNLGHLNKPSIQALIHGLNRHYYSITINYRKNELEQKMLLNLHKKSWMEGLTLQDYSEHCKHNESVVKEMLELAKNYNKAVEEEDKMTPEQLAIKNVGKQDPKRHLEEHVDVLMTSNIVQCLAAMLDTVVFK
Chain of USP7 (Q93009 whole entry, looked up): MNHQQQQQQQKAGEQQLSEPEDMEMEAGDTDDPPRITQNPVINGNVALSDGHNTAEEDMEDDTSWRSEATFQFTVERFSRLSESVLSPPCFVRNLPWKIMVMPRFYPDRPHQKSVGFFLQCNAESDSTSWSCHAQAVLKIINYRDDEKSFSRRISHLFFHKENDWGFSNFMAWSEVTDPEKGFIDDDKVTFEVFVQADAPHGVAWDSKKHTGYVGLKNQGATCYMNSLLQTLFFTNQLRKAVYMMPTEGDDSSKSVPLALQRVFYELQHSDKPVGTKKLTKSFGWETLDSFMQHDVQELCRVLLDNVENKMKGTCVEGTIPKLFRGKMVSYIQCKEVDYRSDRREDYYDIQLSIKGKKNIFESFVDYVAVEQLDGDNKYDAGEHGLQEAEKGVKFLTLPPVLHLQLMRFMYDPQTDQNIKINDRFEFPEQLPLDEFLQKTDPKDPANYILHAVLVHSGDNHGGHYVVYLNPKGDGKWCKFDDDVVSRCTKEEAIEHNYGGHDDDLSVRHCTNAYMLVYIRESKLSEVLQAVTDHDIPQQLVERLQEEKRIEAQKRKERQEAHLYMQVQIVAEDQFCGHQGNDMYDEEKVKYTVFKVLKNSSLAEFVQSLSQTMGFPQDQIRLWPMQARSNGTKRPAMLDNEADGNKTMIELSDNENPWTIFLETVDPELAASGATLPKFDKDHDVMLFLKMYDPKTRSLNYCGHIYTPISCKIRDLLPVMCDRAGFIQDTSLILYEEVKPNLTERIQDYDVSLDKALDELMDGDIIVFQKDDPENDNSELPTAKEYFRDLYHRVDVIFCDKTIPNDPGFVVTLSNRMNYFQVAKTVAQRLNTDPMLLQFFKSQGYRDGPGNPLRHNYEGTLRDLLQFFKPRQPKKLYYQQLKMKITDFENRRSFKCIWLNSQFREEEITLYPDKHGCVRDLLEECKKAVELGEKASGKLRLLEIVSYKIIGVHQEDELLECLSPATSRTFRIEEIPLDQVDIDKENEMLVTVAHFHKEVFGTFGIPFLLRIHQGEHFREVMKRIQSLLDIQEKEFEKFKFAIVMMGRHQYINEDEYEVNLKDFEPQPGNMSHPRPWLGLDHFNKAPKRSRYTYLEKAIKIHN
Chain of USP46 (P62068 whole entry): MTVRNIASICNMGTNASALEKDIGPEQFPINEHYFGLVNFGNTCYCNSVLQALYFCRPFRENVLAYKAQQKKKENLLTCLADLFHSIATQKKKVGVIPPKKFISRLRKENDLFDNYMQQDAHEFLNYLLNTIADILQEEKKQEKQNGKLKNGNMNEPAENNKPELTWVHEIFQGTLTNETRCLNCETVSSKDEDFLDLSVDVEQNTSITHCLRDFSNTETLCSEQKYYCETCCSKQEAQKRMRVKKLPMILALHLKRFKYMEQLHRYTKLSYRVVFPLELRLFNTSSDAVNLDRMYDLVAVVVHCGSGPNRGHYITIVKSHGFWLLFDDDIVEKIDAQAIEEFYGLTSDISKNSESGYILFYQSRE
Chain of USP9X (Q93008 whole entry): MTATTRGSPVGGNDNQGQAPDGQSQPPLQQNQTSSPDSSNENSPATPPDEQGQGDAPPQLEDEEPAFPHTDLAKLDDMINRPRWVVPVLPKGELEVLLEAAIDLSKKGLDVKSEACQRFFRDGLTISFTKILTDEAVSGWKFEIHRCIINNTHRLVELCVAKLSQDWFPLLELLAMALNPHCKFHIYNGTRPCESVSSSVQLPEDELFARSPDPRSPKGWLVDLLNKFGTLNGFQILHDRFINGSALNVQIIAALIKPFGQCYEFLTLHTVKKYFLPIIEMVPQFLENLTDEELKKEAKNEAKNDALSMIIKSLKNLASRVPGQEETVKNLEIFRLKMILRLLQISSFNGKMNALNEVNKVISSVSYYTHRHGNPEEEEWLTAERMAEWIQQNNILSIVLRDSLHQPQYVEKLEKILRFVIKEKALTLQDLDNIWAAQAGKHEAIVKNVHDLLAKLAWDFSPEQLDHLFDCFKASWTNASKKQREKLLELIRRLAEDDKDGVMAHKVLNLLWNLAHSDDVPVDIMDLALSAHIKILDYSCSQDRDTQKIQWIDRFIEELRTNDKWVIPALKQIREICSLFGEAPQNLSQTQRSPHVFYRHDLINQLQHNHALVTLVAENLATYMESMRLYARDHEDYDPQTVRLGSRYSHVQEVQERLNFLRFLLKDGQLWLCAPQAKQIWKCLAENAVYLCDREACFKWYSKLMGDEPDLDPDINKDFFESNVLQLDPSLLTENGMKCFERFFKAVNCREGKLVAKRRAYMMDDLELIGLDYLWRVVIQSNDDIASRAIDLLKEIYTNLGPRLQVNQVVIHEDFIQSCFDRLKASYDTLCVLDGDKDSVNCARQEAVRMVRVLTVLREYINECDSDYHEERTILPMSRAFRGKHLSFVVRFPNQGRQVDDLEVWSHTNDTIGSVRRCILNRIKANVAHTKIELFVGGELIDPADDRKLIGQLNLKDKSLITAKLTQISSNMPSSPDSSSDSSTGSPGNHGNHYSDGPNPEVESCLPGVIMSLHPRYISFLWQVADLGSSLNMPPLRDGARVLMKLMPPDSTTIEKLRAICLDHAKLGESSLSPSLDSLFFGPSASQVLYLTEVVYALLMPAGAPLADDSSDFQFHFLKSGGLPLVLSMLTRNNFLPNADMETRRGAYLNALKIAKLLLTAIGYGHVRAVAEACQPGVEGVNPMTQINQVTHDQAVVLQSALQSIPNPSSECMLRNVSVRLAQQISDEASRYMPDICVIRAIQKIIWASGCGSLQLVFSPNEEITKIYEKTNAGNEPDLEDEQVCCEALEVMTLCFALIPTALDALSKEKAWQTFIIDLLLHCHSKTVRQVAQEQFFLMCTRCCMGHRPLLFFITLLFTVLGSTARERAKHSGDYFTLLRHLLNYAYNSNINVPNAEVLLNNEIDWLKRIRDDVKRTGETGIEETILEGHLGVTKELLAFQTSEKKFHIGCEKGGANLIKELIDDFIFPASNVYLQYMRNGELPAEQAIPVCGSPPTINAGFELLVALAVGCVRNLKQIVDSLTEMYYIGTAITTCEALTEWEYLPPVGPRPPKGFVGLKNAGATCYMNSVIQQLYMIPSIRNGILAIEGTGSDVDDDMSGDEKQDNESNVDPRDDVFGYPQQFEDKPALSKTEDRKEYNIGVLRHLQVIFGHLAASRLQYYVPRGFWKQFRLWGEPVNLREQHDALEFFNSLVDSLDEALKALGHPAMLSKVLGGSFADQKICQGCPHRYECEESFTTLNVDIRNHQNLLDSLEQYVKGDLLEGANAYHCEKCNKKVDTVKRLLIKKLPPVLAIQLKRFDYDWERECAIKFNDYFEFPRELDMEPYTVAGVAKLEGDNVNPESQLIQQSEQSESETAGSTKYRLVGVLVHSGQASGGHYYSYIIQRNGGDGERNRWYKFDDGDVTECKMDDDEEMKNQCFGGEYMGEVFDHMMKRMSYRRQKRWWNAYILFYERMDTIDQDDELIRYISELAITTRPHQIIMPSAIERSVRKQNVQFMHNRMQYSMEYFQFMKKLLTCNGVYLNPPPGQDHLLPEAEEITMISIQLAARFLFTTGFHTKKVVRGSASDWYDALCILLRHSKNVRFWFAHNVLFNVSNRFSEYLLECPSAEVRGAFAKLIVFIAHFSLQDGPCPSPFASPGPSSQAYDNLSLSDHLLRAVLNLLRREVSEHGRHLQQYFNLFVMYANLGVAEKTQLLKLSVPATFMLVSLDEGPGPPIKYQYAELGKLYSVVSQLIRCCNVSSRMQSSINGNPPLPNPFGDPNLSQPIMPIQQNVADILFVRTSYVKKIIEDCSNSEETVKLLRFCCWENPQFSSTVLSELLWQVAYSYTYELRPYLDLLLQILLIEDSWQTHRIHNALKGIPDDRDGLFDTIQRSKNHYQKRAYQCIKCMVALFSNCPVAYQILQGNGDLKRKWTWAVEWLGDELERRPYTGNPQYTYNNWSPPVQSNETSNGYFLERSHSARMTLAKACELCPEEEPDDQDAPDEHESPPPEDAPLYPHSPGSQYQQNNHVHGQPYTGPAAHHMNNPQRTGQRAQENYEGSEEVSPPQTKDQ

CC1CN(c2ccc(NC(=O)CCl)cc2)CC(C)O1 (stereo not given)
inactive: USP42 0.0421 | USP46 0.0265 | USP47 -0.557 | USP48 -0.402 | USP5 -0.0419 | USP54 0.973 | USP7 -0.186 | USP8 -0.0842 | USP9X -0.166 | UniProt O00487 -0.0932
